# In PubChem BioAssay:
# The source made the active and inactive calls. Cut-off read from the data, not from the text of the source, unless noted: active = inhibition above about 80%; inactive = the rest.
# Columns and labels:
# [1] = growth inhibition, single agent or in combination, cell-based, chromothripsis tumors, cisplatin or BGB combos (AID 1671449); settings: LFS_MB_P medulloblastoma cells;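 note: cells exposed for 96 hours; 0% = vehicle DMSO and 100% = killing by high DMSO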
# [2] = growth inhibition, single agent and combos, cell-based, chromothripsis tumors, cisplatin or BGB combos (AID 1671450); settings: HDN33 neuroblastoma cells, stronger effect = higher value;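 note: cells exposed to compound for four days; 0% = vehicle DMSO and 100% = cell killing by high DMSO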
# [3] = growth inhibition, single agents and combos, ICB984, cell-based, cisplatin or BGB combos, synergistic combos for chromothripsis tumors (AID 1671451; call rule not given here;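 note: cells exposed for 96 hours before readout; 0% = vehicle DMSO and 100% = killing by high DMSO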); settings: ICB984 medulloblastoma cells, drug combinations, stronger effect = higher value
# [4] = growth inhibition, single agents and combos, LFS_MB_1R, cell-based, cisplatin or BGB combos, synergistic combos for chromothripsis tumors (AID 1671452); settings: LFS_MB_1R medulloblastoma cells, stronger effect = higher value;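 note: cells exposed for 96 hours before readout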
# [5] = growth inhibition, single agents and combos, HTB85, cell-based, BGB or cisplatin IC20 combos, synergistic combos for chromothripsis tumors (AID 1671453); settings: HTB85 osteosarcoma cells, drug combinations, stronger effect = higher value;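 note: cells exposed for 96 hours before readout; 0% = vehicle DMSO and 100% = high DMSO killing control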
# [6] = growth inhibition, single agents and combos, CRL2098, cell-based, BGB or cisplatin IC20 combos, synergistic combos for chromothripsis tumors (AID 1671454); settings: CRL2098 osteosarcoma cells, drug combinations, stronger effect = higher value;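 note: cells exposed for 96 h before readout; 0% = vehicle DMSO and 100% = killing by high DMSO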
# [7] = growth inhibition, single agents and combos, HD-MB03, cell-based, BGB or cisplatin IC20 combos, synergistic combos for chromothripsis tumors (AID 1671455; in the data active = inhibition above about 83%;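 note: 0% = vehicle DMSO and 100% = high DMSO as cytotoxic control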); settings: HD-MB03 medulloblastoma cells, stronger effect = higher value
# [8] = growth inhibition, single agents and combos, UWB1.289, cell-based, BGB or cisplatin combos, synergistic combos for chromothripsis tumors (AID 1671456); settings: UWB1.289 ovarian carcinoma cells, stronger effect = higher value;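 note: cells exposed to compound for four days; 0% = vehicle DMSO and 100% = killing by high DMSO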
# [9] = growth inhibition, single agents and combos, LFS_MB_2R, cell-based, cisplatin combos, synergistic combos for chromothripsis tumors (AID 1671457); settings: LFS_MB_2R medulloblastoma cells, stronger effect = higher value;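 note: cells exposed to compound for four days before readout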
# [10] = growth inhibition, MDA-MB-436, cell-based, BGB or cisplatin combos, synergistic combos for chromothripsis tumors (AID 1671458; call rule not given here;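 note: cells exposed for 96 hours; 0% = vehicle DMSO and 100% = killing by high DMSO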); settings: MDA-MB-436 breast carcinoma growth inhibition, drug combinations, stronger effect = higher value
# [11] = UWB1.289_BRCA1 ovarian cancer growth, cell-based, BGB or cisplatin combinations (AID 1671459); settings: UWB1.289 BRCA1 ovarian carcinoma, drug combinations, stronger effect = higher value
# [12] = drug combination toxicity in non-malignant astrocytes – cell-based, BGB or cisplatin IC20 combos, cytotoxicity control for chromothriptic childhood tumor combination screen (AID 1671460); settings: Human astrocytes, viability inhibition, drug combinations, at 0.5 µM, stronger effect = higher value;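 note: cells exposed to compounds for 96 hours before viability readout; 0% = vehicle and 100% = killing control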
# [13] = BT084 cell growth, single and combined drugs, ICGC_MB145, cisplatin and BGB IC40 combos (AID 1671461); settings: BT084 medulloblastoma cells, drug combinations, stronger effect = higher value;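 note: cells exposed to drugs for 96 hours; 0% = vehicle DMSO and 100% = high DMSO full killing control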
# [14] = RCMB18 cell growth, single agent and combined, cisplatin and BGB IC40 combos (AID 1671462); settings: RCMB18 medulloblastoma cells, stronger effect = higher value;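 note: cells exposed to compound for four days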
# [15] = CRL1545 cell growth, single agent and combined, cisplatin and BGB IC20 combos (AID 1671464); settings: CRL1545 osteosarcoma cells, stronger effect = higher value;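 note: cells exposed to compound for 96 hours before readout; 0% = vehicle DMSO and 100% = high DMSO killing control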
# [16] = at 0.5 µM, stronger effect = higher value
# [17] = measured here: combination with BGB IC20, at 0.005 µM
# [18] = measured here: combination with BGB IC40, at 0.005 µM
# [19] = measured here: combination with BGB IC40, at 0.05 µM
# [20] = measured here: combination with cisplatin, at 0.5 µM, stronger effect = higher value
# [21] = measured here: combination with cisplatin, at 5 µM, stronger effect = higher value
# [22] = measured here: with BGB IC20 combination, at 0.5 µM
# [23] = measured here: with cisplatin IC20 combination, at 0.5 µM
# [24] = measured here: 5 uM single agent, at 5 µM
# [25] = measured here: combination with cisplatin, at 0.5 µM
# [26] = measured here: combination with cisplatin, at 5 µM
# [27] = measured here: with BGB IC20, at 0.5 µM
# [28] = measured here: with BGB IC20, at 5 µM
# [29] = measured here: with cisplatin IC20, at 0.5 µM
# [30] = measured here: with cisplatin IC20, at 5 µM
# [31] = measured here: combination with BGB at IC20, at 0.5 µM
# [32] = measured here: combination with cisplatin at IC20, at 0.5 µM
# [33] = measured here: combo with BGB at IC20, at 0.5 µM
# [34] = measured here: combo with cisplatin at IC20, at 0.5 µM
# [35] = measured here: inhibition with BGB combination, at 0.05 µM
# [36] = measured here: inhibition with cisplatin combination, at 0.05 µM
# [37] = measured here: BGB combination, at 0.5 µM
# [38] = measured here: BGB combination, at 5 µM
# [39] = measured here: cisplatin combination, at 0.5 µM
# [40] = measured here: cisplatin combination, at 5 µM
# [41] = BGB combination, concentration series, at 5 µM
# [42] = cisplatin combination, concentration series, at 5 µM
# [43] = measured here: combo with BGB IC20
# [44] = measured here: combo with cisplatin IC20
# [45] = cisplatin combination, at 0.5 µM
# [46] = measured here: BGB IC40 combination 0.05 uM, at 0.05 µM
# [47] = measured here: BGB IC40 combination, at 0.05 µM
smiles,measurement,setting,value
C=C(NC(=O)C(=C)NC(=O)c1csc(C2=NC3c4csc(n4)C4NC(=O)c5csc(n5)C(C(C)(O)C(C)O)NC(=O)C5CSC(=N5)/C(=C/C)NC(=O)C(C(C)O)NC(=O)c5csc(n5)C3(CC2)NC(=O)C(C)NC(=O)C(=C)NC(=O)C(C)NC(=O)C(C(C)CC)NC2C=Cc3c(C(C)O)cc(nc3C2O)C(=O)OC4C)n1)C(N)=O (stereo unspecified),inhibition,[1]; [16],-22.9% (inactive)
same,inhibition,[1]; [17],-22.9%
same,inhibition,[1]; [18],-22.6%
same,inhibition,[1]; [19],-22%
same,inhibition,[1]; [20],-25.6%
same,inhibition,[1]; [21],114%
same,inhibition,"[2]; BGB combo, at 5 µM",99.7%
same,inhibition,[2]; at 0.5 µM,-22.8% (inactive)
same,inhibition,"[2]; cisplatin combo, at 5 µM",99.7%
same,inhibition,[2]; [22],-25.3%
same,inhibition,[2]; [23],-12.8%
same,inhibition,"[2]; single agent, at 5 µM",99.8%
same,inhibition,"[3]; BGB IC20 combo, at 0.005 µM",7.79%
same,inhibition,"[3]; BGB IC40 combo, at 0.005 µM",-7.37%
same,inhibition,"[3]; BGB IC40 combo, at 0.05 µM",95.2%
same,inhibition,[3]; at 0.5 µM,-28.5% (inactive)
same,inhibition,"[3]; cisplatin combo, at 0.05 µM",95%
same,inhibition,"[3]; cisplatin combo, at 0.5 µM",-29.7%
same,inhibition,"[3]; cisplatin combo, at 5 µM",-54.9%
same,inhibition,[3]; [24],-28.7%
same,inhibition,[4]; at 0.5 µM,-38.7% (inactive)
same,inhibition,[4]; [19],-31%
same,inhibition,[4]; [25],-9.9%
same,inhibition,[4]; [26],100%
same,inhibition,[5]; at 0.5 µM,11.5% (inactive)
same,inhibition,[5]; [27],1.15%
same,inhibition,[5]; [28],70.9%
same,inhibition,[5]; [29],-4.79%
same,inhibition,[5]; [30],86.9%
same,inhibition,"[5]; single agent, at 5 µM",98.8%
same,inhibition,[6]; at 0.5 µM,-6.59% (inactive)
same,inhibition,[6]; [31],7.69%
same,inhibition,[6]; [32],-29.4%
same,inhibition,[7]; at 0.5 µM,2.14% (inactive)
same,inhibition,[7]; [33],13.1%
same,inhibition,[7]; [34],-39.1%
same,inhibition,[8]; at 0.5 µM,-0.91% (inactive)
same,inhibition,[8]; [35],-20.4%
same,inhibition,[8]; [36],-15.4%
same,inhibition,[9]; at 0.5 µM,-37% (inactive)
same,inhibition,[9]; [25],-29.7%
same,inhibition,[9]; [26],104%
same,inhibition,[10]; at 0.5 µM,16.8% (inactive)
same,inhibition,[10]; [37],16.2%
same,inhibition,[10]; [38],90.8%
same,inhibition,[10]; [39],25.6%
same,inhibition,[10]; [40],94.8%
same,inhibition,[11]; [41],97.5%
same,inhibition,[11]; at 0.5 µM,2.16% (inactive)
same,inhibition,[11]; [42],94.4%
same,inhibition,[12],-36.8% (inactive)
same,inhibition,[12]; [43],-24.8%
same,inhibition,[12]; [44],-63.7%
same,inhibition,[13]; at 0.5 µM,13.8% (inactive)
same,inhibition,[13]; [45],15.3%
same,inhibition,"[13]; cisplatin combination, at 5 µM",91.8%
same,inhibition,[13]; [46],-3.57%
same,inhibition,"[13]; single agent, at 5 µM",104%
same,inhibition,[14]; at 0.5 µM,-9.28% (inactive)
same,inhibition,"[14]; cisplatin combo, at 5 µM",96.8%
same,inhibition,[14]; [47],-17.4%
same,inhibition,[14]; [25],-6.48%
same,inhibition,"[14]; single agent, at 5 µM",90.8%
same,inhibition,[15]; at 0.5 µM,53.8% (inactive)
same,inhibition,[15]; [22],53.1%
same,inhibition,[15]; [23],53.1%
same,inhibition,"[15]; single agent, at 0.05 µM",-28.1%
same,inhibition,"[15]; single agent, at 5 µM",100%
COc1ccc(-c2nc(-c3cc(C(F)(F)F)cc(C(F)(F)F)c3)n(Cc3ccc(C(N)=O)cc3)c2-c2ccc(OC)cc2)cc1,inhibition,[1]; [16],-25% (inactive)
same,inhibition,[1]; [17],-26.9%
same,inhibition,[1]; [18],-58.7%
same,inhibition,[1]; [19],-38.9%
same,inhibition,[1]; [20],-39.3%
same,inhibition,[1]; [21],-39.4%
same,inhibition,"[2]; BGB combo, at 5 µM",-37.8%
same,inhibition,[2]; at 0.5 µM,0.84% (inactive)
same,inhibition,"[2]; cisplatin combo, at 5 µM",-22.8%
same,inhibition,[2]; [22],36.9%
same,inhibition,[2]; [23],-4.78%
same,inhibition,"[2]; single agent, at 5 µM",-31.8%
same,inhibition,"[3]; BGB IC20 combo, at 0.005 µM",-2.07%
same,inhibition,"[3]; BGB IC40 combo, at 0.005 µM",-30.8%
same,inhibition,"[3]; BGB IC40 combo, at 0.05 µM",-25.1%
same,inhibition,[3]; at 0.5 µM,-9.24% (inactive)
same,inhibition,"[3]; cisplatin combo, at 0.05 µM",-31.6%
same,inhibition,"[3]; cisplatin combo, at 0.5 µM",-14.1%
same,inhibition,"[3]; cisplatin combo, at 5 µM",-32.9%
same,inhibition,[3]; [24],-2.84%
same,inhibition,[4]; at 0.5 µM,-33.2% (inactive)
same,inhibition,[4]; [19],-28.8%
same,inhibition,[4]; [25],-57.5%
same,inhibition,[4]; [26],-46.5%
same,inhibition,[5]; at 0.5 µM,-24.2% (inactive)
same,inhibition,[5]; [27],-10.5%
same,inhibition,[5]; [28],-7.08%
same,inhibition,[5]; [29],-32.4%
same,inhibition,[5]; [30],-14.9%
same,inhibition,"[5]; single agent, at 5 µM",13.9%
same,inhibition,[6]; at 0.5 µM,-66.2% (inactive)
same,inhibition,[6]; [31],-72.7%
same,inhibition,[6]; [32],-56.3%
same,inhibition,[7]; at 0.5 µM,-5.54% (inactive)
same,inhibition,[7]; [33],-5.38%
same,inhibition,[7]; [34],0.332%
same,inhibition,[8]; at 0.5 µM,-10.7% (inactive)
same,inhibition,[8]; [35],-23.7%
same,inhibition,[8]; [36],-19.3%
same,inhibition,[9]; at 0.5 µM,-16.7% (inactive)
same,inhibition,[9]; [25],-7.64%
same,inhibition,[9]; [26],-13.3%
same,inhibition,[10]; at 0.5 µM,-7.79% (inactive)
same,inhibition,[10]; [37],-10.8%
same,inhibition,[10]; [38],-8.02%
same,inhibition,[10]; [39],-12.9%
same,inhibition,[10]; [40],-13.3%
same,inhibition,[11]; [41],4.42%
same,inhibition,[11]; at 0.5 µM,-9.42% (inactive)
same,inhibition,[11]; [42],7.4%
same,inhibition,[12],5.71% (inactive)
same,inhibition,[12]; [43],1.56%
same,inhibition,[12]; [44],6.54%
same,inhibition,[13]; at 0.5 µM,-7.83% (inactive)
same,inhibition,[13]; [45],-5.41%
same,inhibition,"[13]; cisplatin combination, at 5 µM",-208%
same,inhibition,[13]; [46],-36.9%
same,inhibition,"[13]; single agent, at 5 µM",-5.53%
same,inhibition,[14]; at 0.5 µM,-23% (inactive)
same,inhibition,"[14]; cisplatin combo, at 5 µM",-55.8%
same,inhibition,[14]; [47],-13.9%
same,inhibition,[14]; [25],-29.4%
same,inhibition,"[14]; single agent, at 5 µM",-12.6%
same,inhibition,[15]; at 0.5 µM,21.1% (inactive)
same,inhibition,[15]; [22],-22.6%
same,inhibition,[15]; [23],42.1%
same,inhibition,"[15]; single agent, at 0.05 µM",-21.9%
same,inhibition,"[15]; single agent, at 5 µM",-24.7%
